Assay results from PubChem BioAssay AID2284358 (EPA ToxCast).
Inconclusive results are not listed. Calls of active or inactive are those of the source. How the source made its calls: active means hit-call score of the fitted dose curve at least 0.9, where 1 is the maximum; inconclusive means response in the unintended direction; inactive means score below 0.9.

Each compound was assayed against zebrafish Retinoid X Receptor beta (RXRb), rxrba (gene 30530) (UniProt Q7SYN5) (assay: ATG_zfRXRb_EcoTox2: Attagene TRANS-FACTORIAL EcoTox-2 HepG2 Assay for zebrafish Retinoid X Receptor beta (RXRb)).
Sequence of zebrafish Retinoid X Receptor beta (RXRb), rxrba (gene 30530) (Q7SYN5 whole entry, looked up): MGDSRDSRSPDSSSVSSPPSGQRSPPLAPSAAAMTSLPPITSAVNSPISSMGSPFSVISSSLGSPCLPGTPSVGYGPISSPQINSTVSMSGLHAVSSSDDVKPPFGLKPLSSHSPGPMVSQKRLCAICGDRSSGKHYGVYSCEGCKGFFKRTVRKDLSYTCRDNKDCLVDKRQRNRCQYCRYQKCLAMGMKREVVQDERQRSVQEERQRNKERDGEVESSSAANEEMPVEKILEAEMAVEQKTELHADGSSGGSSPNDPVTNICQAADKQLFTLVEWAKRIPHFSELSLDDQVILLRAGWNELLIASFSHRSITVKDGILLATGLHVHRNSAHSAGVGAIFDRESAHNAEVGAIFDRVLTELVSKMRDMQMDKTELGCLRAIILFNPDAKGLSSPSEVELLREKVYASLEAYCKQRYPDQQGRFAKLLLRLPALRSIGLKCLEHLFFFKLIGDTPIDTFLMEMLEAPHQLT
Experimental: ATG_EcoTox2 is a cell-based, multiplexed assay created by modifying the existing Attagene TRANS-FACTORIAL system to include a panel of nuclear receptors from some or all the following species: human (Homo sapiens), african clawed frog (Xenopus laevis), rainbow trout (Oncorhynchus mykiss), japanese medaka (Oryzias latipes), and zebrafish (Danio rerio). The ECOTOX2-FACTORIAL format uses HepG2, a human liver cell line, with measurements taken at 24 hours after chemical dosing in a 24-well plate. ATG_zfRXRb_EcoTox2 is one of 29 assay components calculated in the ATG_EcoTox2 assay. It is designed to make measurements of mRNA induction, a form of inducible reporter, as detected with fluorescence intensity signals by Reverse transcription polymerase chain reaction (RT-PCR) and Capillary electrophoresis technology.The assay endpoint ATG_zfRXRb_EcoTox2 was analyzed in the positive analysis fitting direction relative to DMSO as the negative control and baseline of activity. Using a type of inducible reporter, measures of mRNA for gain-of-signal activity can be used to understand the reporter gene at the transcription factor-level as they relate to the gene RXRb. Furthermore, this assay endpoint can be referred to as a primary readout, because this assay has produced multiple assay endpoints where this one serves a reporter gene function. To generalize the intended target to other relatable targets, this assay endpoint is annotated to the nuclear receptor intended target family, where the subfamily is non-steroidal.
Human liver HepG2 cells are transiently transfected with multiple reporter transcription units (MRTUs) in 6-well plates using FuGene 6 reagent (Roche; 3 ml FuGene/1 mg DNA). The MRTU constructs are regulated by a cis-regulating element (promoter). Each RTU expresses a GAL4-UAS that regulates the transcription of a nearby target reporter gene sequence. A major difference between the CIS and TRANS system is that in CIS activities of endogenous TFs are measured, whereas the TRANS assay evaluates changes in activities of exogenous, chimeric NR-Gal4 proteins. […] At the end of 24 hour incubation, total RNA was isolated using TriZol reagent (Invitrogen). The isolated RNA is then reverse-transcribed using oligo(dT) primer and Mo-MLV reverse transcriptase (Invitrogen) with DNAse I (Ambion) treatment for 30 min. The one-tenth of the produced cDNA was amplified by PCR using Taq DNA polymerase (Invitrogen) and two reporter sequence-specific primers. The PCR products were fluorescently labeled by primer extension with 6-arboxyfluorescein (6-FAM) 5'-labeled reporter sequence-specific primer (2 min at 95 C, 20 s at 68 C and 10 min at 72 C) and these products were digested with 5U of HpaI (New England Biolabs) for 2h at 37 C. The fragments were purified using Qiaquick PCR columns (Qiagen), analyzed on an ABI 3130xL genetic analyzer (Applied Biosystems) with peak positions identified by using a set of X-rhodamine (ROX)-labeled MapMarker1000 molecular weight standards (BioVentures). The raw capillary electrophoresis data was processed using Attagraph software (Attagene).

Structure (SMILES) | AC50 | outcome
C=C(c1ccc(C(=O)O)cc1)c1cc2c(cc1C)C(C)(C)CCC2(C)C | 597 nM (active) | 
CC(C)(Oc1ccc(C2CC2(Cl)Cl)cc1)C(=O)O (stereo not given) |  | inactive
Cc1c(C)c2c(c(C)c1O)CCC(C)(COc1ccc(CC3SC(=O)NC3=O)cc1)O2 (stereo not given) |  | inactive
Cc1ccc(C)c(OCCCC(C)(C)C(=O)O)c1 |  | inactive
CC(C)(Oc1ccc(CCNC(=O)c2ccc(Cl)cc2)cc1)C(=O)O |  | inactive
C[C@@H]1C[C@H]2[C@@H]3CCC4=CC(=O)C=C[C@]4(C)[C@@]3(F)[C@@H](O)C[C@]2(C)[C@@]1(O)C(=O)COP(=O)(O)O |  | inactive
CC(c1cc2ccccc2s1)N(O)C(N)=O (stereo not given) |  | inactive
Cc1cccc(Nc2cc(Cl)nc(SCC(=O)O)n2)c1C |  | inactive
CC(C)(Oc1ccc(Cl)cc1)C(=O)O |  | inactive
C[C@]12C=CC(=O)C=C1CC[C@@H]1[C@@H]2C(=O)C[C@@]2(C)[C@H]1CC[C@]2(O)C(=O)CO |  | inactive
